From PubChem BioAssay (NCATS)
Results filed as inconclusive are left out. A number with no mark means an inactive call. Calls follow the shape of the dose curve; as a rule, active = well fitted cell-killing curve with a large enough effect; inconclusive = small, poorly fitted or top-dose-only effect, or effect the other way; inactive = flat fitted curve, though single readings scatter.

These molecules were tested on CAOV3 (assay: Primary qHTS to identify gynecologic anti-cancer compounds using libraries of approved drugs and bioactive compounds (AID 1345084; also: nearly all actives have a fitted effect of over 55% in size)). Details: Gynecologic cancer cell panel viability, ATPlite luminescence, 48 h; series mostly up to 57.5 µM; activity change, negative = cytotoxicity: at the top concentration.
Method in brief: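 Luminescence from the ATPlite ATP-monitoring reagent indicates viable cell number; lower signal means cytotoxicity. Cells received compound 16 h after seeding and were exposed for 48 h across five concentrations.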
% is scaled to controls: 0 for no effect and ±100 for the full control effect.

SMILES	activity change, negative = cytotoxicity
COC(=O)CC(C)(O)CC(=O)OCc1ccc(O[C@@H]2O[C@H](CO)[C@@H](O)[C@H](O)[C@H]2O)cc1 (some centres undefined)	9.07% [at 25.3 µM]
CC[C@@H](O)C[C@@H]1C(C)=C[C@@H]2CCCC[C@@H]2[C@@]1(C)C(=O)O	7.95%
C=C1CCC2C(C)(C(=O)O)CCCC2(C)C1CC/C(=C\CO)CO (centres undefined)	40.9% [at 38.5 µM]
Cc1oc2ccccc2c1CNC(=O)NCc1cccs1	13.8%
CCC(C)C(=O)OC1CC(C)C=C2C=CC(C)C(CCC(O)CC(O)CC(=O)O)C21 (centres undefined)	-13.6% [at 25.3 µM]
C[C@]12C=C[C@@]3(CCC4[C@](C)(CO)CCC[C@@]4(C)C3CC1)C2 (some centres undefined)	3.73%
CC(C)CC1NC(=O)C(C)NC(=O)C(CC(C)C)OC(=O)CCCNC1=O (centres undefined)	9.39% [at 38.5 µM]
COC1/C=C/C(C)(O)C(SCC(N)C(=O)O)CC(=O)OC(C)C(C)CC/C=C/1C (centres undefined)	3.33% [at 25.3 µM]
CC/C=C\CC1C(=O)C=CC1(CCCCCCCC(=O)O)OC(C)=O (centres undefined)	-0.608% [at 38.5 µM]
CC1OC(OC2C(C)OC(OC3C(O)C(CO)OC(O[C@H]4CC[C@@]5(C)C(CC[C@]6(C)C5CC=C5C7[C@@H](C)[C@H](C)CC[C@]7(C(=O)O)CC[C@]56C(=O)O)C4(C)C)C3O)C(O)C2O)C(O)C(O)C1O (some centres undefined)	10.5% [at 11.6 µM]
C[C@@H]1O[C@@H](OC[C@H]2O[C@@H](OC(CCCCc3ccc(O)cc3)CCc3ccc(O)cc3)[C@H](O)[C@@H](O)[C@@H]2O)[C@H](O)[C@H](O)[C@H]1O (some centres undefined)	-4.7% [at 25.3 µM]
CC(c1ncncc1F)C(O)(Cn1cncn1)c1ccc(F)cc1F (centres undefined)	22.3%
CC1(C=O)CC[C@]2(C(=O)O[C@@H]3O[C@H](CO)[C@@H](O)[C@H](O)[C@H]3O)CC[C@]3(C)C(=CCC4[C@@]5(C)C[C@H](O)[C@H](O[C@@H]6OC[C@@H](O)[C@H](O)[C@H]6O)[C@@](C)(CO)C5CC[C@]43C)C2C1 (some centres undefined)	-2.27% [at 11.6 µM]
O=C(O)/C=C/c1cc2c(cc1O[C@@H]1O[C@H](CO)[C@@H](O)[C@H](O)[C@H]1O)OCO2	16.9% [at 38.5 µM]
CC(C)O[C@@H]1O[C@H](CO)[C@@H](O)[C@H](O)[C@H]1O	11.5%
CC1=C2C3OC(=O)C(C)C3(O)CCC2(C)CCC1O (centres undefined)	22%
COC(=O)CC1CC(c2ccc(O)cc2)=NO1 (centres undefined)	-11.1%
CC(=O)C12OC(C)(C)OC1CC1C3CCC4=CC(=O)C=CC4(C)C3(F)C(O)CC12C (centres undefined)	-5.19%
C[C@H]1O[C@@H](O[C@H]2CC[C@@]3(C)C(CC[C@]4(C)C3CC=C3C5CC(C)(C)CC[C@]5(C(=O)O)CC[C@]34C(=O)O)C2(C)C)[C@H](O)[C@@H](O)[C@@H]1O (some centres undefined)	-4.6% [at 25.3 µM]
C=C1CCC2C(C)(C(=O)OC)CCCC2(C)C1CCC(C)CC(=O)O (centres undefined)	3.97% [at 38.5 µM]

SMILES	activity change, negative = cytotoxicity
COc1ccccc1Oc1ccc(N(Cc2cccnc2)S(=O)(=O)CC(F)(F)F)cc1	23.1%
COc1ccc(Cl)c(Nc2nc3ccccc3nc2NS(=O)(=O)c2cccc(NC(=O)C(C)(C)N)c2)c1	-24.4%
COC(=O)C1=CO[C@@H](O[C@@H]2O[C@H](CO)[C@@H](O)[C@H](O)[C@H]2O)[C@H]2[C@@H]1C=C[C@@]21C=C([C@H](C)O)C(=O)O1	6.2% [at 25.3 µM]
CC1(C)CC2=C3C=CC4C5(C)CCC(O)C(C)(C)C5CCC4(C)C3(C)CCC2(C)C(O)C1 (centres undefined)	20% [at 25.3 µM]
O=C(O)c1ccc(OC2OC(CO)C(O)C(O)C2O)cc1 (centres undefined)	6.9%
CC(C)CN(C[C@@H](O)[C@H](Cc1ccccc1)NC(=O)O[C@@H]1CO[C@H]2OCC[C@H]21)S(=O)(=O)c1ccc(N)cc1	-9.99%
C=C1C[C@]23C[C@H]1CC[C@H]2[C@@]1(C)CCC[C@@]2(C)C(=O)O[C@@H]([C@@H]3O)[C@@H]12	-3.15% [at 38.5 µM]
CC(=O)O[C@H]1C[C@@]2(C)[C@@H](CC[C@H]3[C@@]4(C)C=CC(=O)[C@@H](C)[C@@H]4[C@H](O)C(=O)[C@@]32C)/C1=C(/CCC=C(C)C)C(=O)O	-1.28% [at 25.3 µM]
COC(=O)N[C@H](C(=O)N1[C@@H]2CC[C@@H](C2)[C@H]1c1nc2ccc(-c3ccc4c(c3)C(F)(F)c3cc(-c5cnc([C@@H]6CCC7(CC7)N6C(=O)[C@@H](NC(=O)OC)C(C)C)[nH]5)ccc3-4)cc2[nH]1)C(C)C	-2.69% [at 25.3 µM]
COc1ccc(C2(O)c3ccccc3NC(=O)C2O)cc1 (centres undefined)	12.9%
O=C(CN1C(=O)C2(CCCC2)NCC1c1cc(F)cc(F)c1)Nc1ccc2c(c1)CC1(C2)C(=O)Nc2ncccc21 (centres undefined)	-5.15%
C=C1C(=O)OC2CC3(C)C(CC12)C(C)=CC(O)C3OC(C)=O (centres undefined)	18% [at 38.5 µM]
C[C@@H]1O[C@@H](O[C@H]2[C@H](OC(=O)[C@]34CCC(C)(C)C[C@H]3C3=CCC5[C@@]6(C)C[C@H](O)[C@H](O[C@@H]7O[C@H](CO)[C@@H](O[C@H]8OC[C@](O)(CO)[C@H]8O)[C@H](O)[C@H]7O)[C@@](C)(CO)C6[C@H](O)C[C@@]5(C)[C@]3(C)C[C@H]4O)OC[C@H](O)[C@@H]2O)[C@H](O)[C@H](O)[C@H]1O[C@@H]1OC[C@@H](O)[C@H](O[C@@H]2OC[C@](O)(CO)[C@H]2O)[C@H]1O (some centres undefined)	-10.4% [at 6.55 µM]
O=C(O)[C@H](Cc1ccc(Nc2nccc3ccncc23)cc1)NC1=C(Br)C(=O)C12CCCCC2	22.3%
CC(C)C(C(=O)N(C)C(C)C(N)=O)N(C)C(=O)C1CCCN1C(=O)/C=C/C=C/C(O)C(C)O (centres undefined)	2.86% [at 25.3 µM]
Nc1nc2c(c(=O)[nH]1)C[C@@H](CCc1ccc(C(=O)N[C@@H](CCC(=O)O)C(=O)O)cc1)CN2	9.06%
CC1(O)CCCC2(C)C1CCC13CC(CO)C(CCC12)C3 (centres undefined)	-12.3%
CC(=O)/C=C/[C@H]1[C@](C)(O)[C@@H](O)[C@H](OC(C)=O)C2C(C)(C)CCC[C@@]21C (some centres undefined)	-2.4% [at 38.5 µM]
C=C(C(=O)OC)C1C(O)CC2(C)C(=O)CCC(O)(CO)C2C1O (centres undefined)	-6.76% [at 38.5 µM]
